NLRP3 yeast inh – NALP3 inflammasome inhibitors in reconstituted yeast, primary screen, luminescence, uHTS; Yeast reconstituted NLRP3/ASC/caspase-1, beta-gal luminescence, 24 h; inhibition, % at 10 µM; 330,000 tested, 0.39% active;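 active = inhibition of 50% or more; inactive = inhibition below 50%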
TIM10 inh – growth inhibitors of isogenic TIM10 control yeast, primary screen, counter-screen for tim10-1 yeast inhibitor project, luminescence, uHTS; S. cerevisiae TIM10 strain growth, BacTiter-Glo luminescence, 24 h; inhibition, % at 10 µM; 330,000 tested, 1.4% active;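 active = inhibition of 40% or more at the single tested concentration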;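 also: wild-type TIM10 isogenic control strain grown at permissive 25 °C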
tim23-1 inh – growth inhibitors of tim23-1 mutant yeast, primary screen, luminescence, uHTS; AID 463212, 2010; inhibition, % at 20 µM; 330,000 tested, 1.3% active; S. cerevisiae tim23-1 growth, BacTiter-Glo luminescence, 24 h;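 active = growth inhibition of the mutant yeast at or above 50%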;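 also: temperature-sensitive mutant grown at 25 °C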
tim10-1 inh – growth inhibitors of tim10-1 mutant yeast, primary screen, luminescence, uHTS; inhibition, % at 20 µM; 330,000 tested, 2.2% active; S. cerevisiae tim10-1 ts strain growth, BacTiter-Glo, 24 h;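 active = inhibition of at least 40%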;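 also: mutant grown at 25 °C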
PfHsp90 set2 – growth inhibition of PfHsp90-expressing yeast, primary screen, antimalarial PfHsp90 inhibitor project, S. cerevisiae, BacTiter-Glo luminescence, single point, set 2; inhibition, % at 9.4 µM; BacTiter-Glo ATP, 48 h; yeast lacking PDR1 and PDR3 efflux regulators; 310,000 tested, 0.32% active;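 active = every replicate shows inhibition above about 80%, whatever the replicate mean, limit read from the data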
tim10-1 conf – growth inhibitors of tim10-1 mutant yeast, confirmation, single concentration, luminescence, S. cerevisiae. shares compounds with tim10-1 inh. S. cerevisiae tim10-1 ts strain growth, BacTiter-Glo, 24 h. inhibition, % at 20 µM. 7,400 tested, 56% active. AID 463213, 2010;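 active = inhibition of yeast growth at or above a set limit in either of two repeat tests at 20 µM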;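 also: tim10-1 mutant grown at permissive 25 °C to find synthetic lethal compounds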
tim10 confirm – growth inhibitors of wild-type TIM10 yeast, confirmation, counter-screen for tim10-1 synthetic lethality project, single concentration, luminescence, S. cerevisiae | inhibition, % at 10 µM | shares compounds with TIM10 inh | S. cerevisiae tim10 strain growth, BacTiter-Glo luminescence, 24 h | 4,600 tested, 63% active | AID 463215, 2010;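 active = inhibition of yeast growth at or above a set limit in either of two replicates at 10 µM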; also: this counterscreen used the strain with wild-type TIM10
tim23-1 conf – tim23-1 mutant yeast growth inhibitors, confirmation, luminescence, single concentration | shares compounds with tim23-1 inh | S. cerevisiae tim23-1 growth, BacTiter-Glo luminescence, 24 h | inhibition, % at 20 µM | 4,400 tested, 83% active | AID 463218, 2010;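 active = inhibition above about 39% in either of two replicate wells at 20 µM, limit read from the data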;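 also: temperature-sensitive tim23-1 mutant grown at 25 °C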
Each line names hits and unclear results; the compound was inactive in the other large screens (follow-up assays come after a bar, where shown). In the library only some 3.7% were active in any assay of this set; here they are far more common.

Cc1cccc(NC(=S)NNC(=O)COc2ccc(Cl)cc2Cl)c1	TIM10 inh 43, tim23-1 inh 52, tim10-1 inh 46 | tim10-1 conf 32 | tim10 confirm inactive | tim23-1 conf 42
CC(C)c1ccc(NC(=O)/C(C#N)=C/c2ccncc2)cc1	tim23-1 inh 78, tim10-1 inh 54 | tim10-1 conf inactive | tim23-1 conf 55
C[C@@H](C(=O)N1CCN(c2ccccc2)CC1)N1C(=O)C2CC=CCC2C1=O (some centres undefined)	none
Cc1ccc(/C(N)=N/OC(=O)c2ccc(F)cc2)cc1	TIM10 inh 67, tim23-1 inh 68, tim10-1 inh 59 | tim10-1 conf 55 | tim10 confirm 69 | tim23-1 conf 65
NC(=S)N/N=C/c1ccc(-c2cc(Cl)ccc2Cl)o1	TIM10 inh 45, tim23-1 inh 54, tim10-1 inh 44 | tim10-1 conf inactive | tim10 confirm 39 | tim23-1 conf 62
Nc1ccc(-n2nncc2-c2ccc(Cl)cc2)cc1	none
O=C(c1ccc([N+](=O)[O-])s1)N1CCc2ccccc21	none
Clc1ccccc1-c1nnc2sc(-c3ccncc3)nn12	none
C=CC[C@@H]1C=C(C)C[C@H](C)C[C@H](OC)[C@H]2O[C@@](O)(C(=O)C(=O)N3CCCC[C@H]3C(=O)O[C@H](/C(C)=C/[C@@H]3CC[C@@H](O)[C@H](OC)C3)[C@H](C)[C@@H](O)CC1=O)[C@H](C)C[C@@H]2OC	TIM10 inh 73, tim23-1 inh 68, tim10-1 inh 77 (no result: PfHsp90 set2) | tim10-1 conf 79 | tim10 confirm 74 | tim23-1 conf 68
Oc1ccccc1-c1cc(-c2cccc(F)c2)n[nH]1	tim23-1 inh 64, tim10-1 inh 41 | tim10-1 conf inactive | tim23-1 conf 52
COc1ccc(CC(=O)NC(=S)Nc2cccc(C)c2)cc1	TIM10 inh 47, tim23-1 inh 62, tim10-1 inh 46 | tim10-1 conf 29 | tim10 confirm 36 | tim23-1 conf 46
Cc1ccc(NC(=O)Nc2cc(C(F)(F)F)c[nH]c2=O)cc1	none
CC(C)(C)c1ccc(NC(=O)N2CCCN(c3ccc([N+](=O)[O-])cn3)CC2)cc1	TIM10 inh 43, tim23-1 inh 61, tim10-1 inh 43 | tim10-1 conf 50 | tim10 confirm 42 | tim23-1 conf 57
NC(=O)c1ccc[n+]([C@H]2O[C@@H](COP(=O)([O-])OP(=O)(O)OC[C@H]3O[C@@H](n4cnc5c(N)ncnc54)[C@H](O)[C@@H]3O)[C@H](O)[C@@H]2O)c1	TIM10 inh 59, tim23-1 inh 71, tim10-1 inh 78, PfHsp90 set2 88 | tim10-1 conf 75 | tim10 confirm 45 | tim23-1 conf 78
Cn1c(=O)c2[nH]c(C3CC4CCC3C4)nc2n(C)c1=O (centres undefined)	none (no result: NLRP3 yeast inh, TIM10 inh, tim23-1 inh, tim10-1 inh)
CSCCC(NC(=O)c1ccc(Cl)cc1)C(=O)OCC(=O)c1ccc[nH]1 (centres undefined)	none
COc1ccccc1C(=O)Nc1ccc(S(=O)(=O)N2CCC(C)CC2)cc1	none
Cc1ccc(C(=O)c2ccccc2C(=O)Nc2ccccc2)cc1	none
COc1ccc(-c2nnc(SCC(=O)Oc3ccc(C)cc3)o2)cc1	TIM10 inh 89, tim23-1 inh 53, tim10-1 inh 91, PfHsp90 set2 105 | tim10-1 conf 84 | tim10 confirm 91 | tim23-1 conf 58
O=C(COC(=O)c1ccc([N+](=O)[O-])s1)NCc1ccccc1	TIM10 inh 54, tim23-1 inh 51, tim10-1 inh 41 | tim10-1 conf 41 | tim10 confirm 32 | tim23-1 conf inactive
N/C(=N\OC(=O)c1ccc(F)cc1)c1ccccc1	TIM10 inh 63, tim23-1 inh 73, tim10-1 inh 68 | tim10-1 conf 64 | tim10 confirm 61 | tim23-1 conf 76
O=C(CCN=C1NS(=O)(=O)c2ccccc21)OCc1c(F)c(F)c(F)c(F)c1F	none
CN(N=Nc1nc[nH]c1C(=O)NN)C1CCCCC1	none (no result: NLRP3 yeast inh, TIM10 inh, tim23-1 inh, tim10-1 inh)
Cc1ccc(Nc2nc(Cl)nc(N(C)C#N)n2)cc1	tim23-1 inh 59, tim10-1 inh 50 | tim10-1 conf 47 | tim23-1 conf inactive
